This passage reports outcome results from PubChem BioAssay AID686999 (Broad Institute, 2013).

Structures are written as SMILES. Measured potencies and affinities stand elsewhere. Records with an inconclusive call do not appear. Calls of active or inactive are those of the source.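 Rule for the calls: active = active in every separate test run, each with half-maximal potency at or under twice its top valid dose; inconclusive = the separate test runs give conflicting calls; inactive = inactive in every test run, including signal rising instead.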

The nature of the experiment: Cryptococcus growth inhibition by alamar blue – cell lysis, cherry-picks, replicate tests, mechanism study for C. neoformans antifungal project, dose response (AID 686999). The conditions noted are these: 72 h; series mostly up to 35 µM. (In general: The colour change of resazurin is a common sign of viable cells or microbes.)
On to `O=C(NC(=S)Nc1ccc(Br)cc1)C1CCC1`, for which the outcome was inactive.

On to `Fc1ccccc1NC(=S)NN(Cc1ccccc1)c1ccccc1`, for which the compound was classed as inactive.

As for `COc1ccccc1NC(=S)NCc1ccccc1Cl`, the result was inactive.

Take `Fc1ccccc1NC(=S)NCCc1cccc(Cl)c1`: the outcome was inactive.

Consider `Cc1cc(C)c2nc(N3CCN(C(=O)c4cccs4)CC3)sc2c1`, for which the compound was called inactive.

For the compound `Cc1cc(C(=O)NC(=S)Nc2ccccc2N2CCOCC2)ccc1[N+](=O)[O-]`, the call was inactive.

For `S=C(NCCCc1ccccc1)Nc1ccccc1`, the call was inactive.

In the case of `CCCCN1C(=S)NC[C@@H]1Cc1ccccc1`, the result was inactive.

Regarding `O=C(NC(=S)Nc1ccccc1N1CCCC1)c1ccc([N+](=O)[O-])cc1`, the result was inactive.

With `COCCN1C(=S)N[C@@H](c2ccccc2)C(C(=O)OC)=C1C`, the call was inactive.

Consider `COC(=O)C1=C(C)N(Cc2ccc(Cl)cc2)C(=S)NC1c1cccc(Cl)c1` (stereo unspecified), for which the compound was called inactive.

Take `COc1ccc(C(=O)NC(=S)Nc2ccccc2N2CCCCC2)cc1[N+](=O)[O-]`: the call was inactive.

For `COC(=O)C1=C(C)N(CC(C)C)C(=S)NC1c1cccc(F)c1` (stereo unspecified), the call was inactive.

As to `COc1cccc(NC(=S)NC(=O)Cc2ccc(Cl)cc2)c1`, the compound was called inactive.

With `COC(=O)C1=C(C)N(Cc2ccc(F)cc2)C(=S)NC1c1ccccc1` (stereo unspecified), the compound was called inactive.

As for `CCOC(=O)NC(=S)Nc1ccc(C(C)(C)C)cc1Br`, the compound was classed as inactive.

Consider `O=C(NCCN1CCCCC1)[C@H]1N[C@H]2c3ccc(-c4ccncc4)c(=O)n3C[C@H]2[C@@H]1CO`, for which the result was inactive.

For `Cc1ccc(C(=O)NC(=S)Nc2ccc(N3CCOCC3)cc2)cc1`, the outcome was inactive.

For the compound `CO[C@H]1CN(C)C(=O)c2cc(NC(=O)C3CC3)ccc2OC[C@@H](C)N(Cc2cncnc2)C[C@H]1C`, the outcome was inactive.

Regarding `O=C(Cc1ccccc1)N[C@H]1C=C[C@@H](CC(=O)N2CCOCC2)O[C@@H]1CO`, the compound was called inactive.

`Cc1cc(Cl)ccc1NC(=S)NCc1ccc(F)cc1`: the result was inactive.
